Laboratory results reported in PubChem BioAssay (NCATS).
Unmarked numbers belong to inactive results. Records with an inconclusive call do not appear. Calls of active or inactive are those of the source. Unless noted, the call rests on the fitted dose curve.

Experiments:
[1] = biological target: Lysosomal acid glucosylceramidase (Homo sapiens) (UniProt P04062); test: Glucocerebrosidase-p2 (AID 348; in the data active means potency below about 10 µM; further: potency means the concentration at half of the fitted maximal effect); settings: purified GBA, blue fluorogenic substrate, 40 min
Method in brief: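 Compounds titrated from 0.6 nM upwards against 0.2 nM enzyme in pH 5.9 citric acid/KH2PO4, taurocholate, tween-20; blue fluorogenic substrate 80 uM, 40 min room temperature, stopped and read Ex 365/Em 440 for AC50.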

[2] = AP1 Signaling Pathway (AID 357; active means well fitted curve in either direction with a large enough effect, not every such curve was filed as active;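 further: ME-180 reporter cells stimulated with EGF at its EC50 level; on the % scale 0 is the no-effect control and ±100 the full control effect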); settings: ME-180 AP-1-bla reporter, EGF-induced, beta-lactamase ratio, 5 h; at 7.69 µM (top of the series) unless noted
Method in brief: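 Cells are seeded overnight, exposed to compound titrations and an EC50 level of EGF for 5 hours at 37 °C, then loaded with CCF4 dye for 2.5 hours. Beta-lactamase activity under the AP-1 element is read as a blue/green ratio.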

[3] = biological target: Cytochrome P450 1A2 (Homo sapiens) (UniProt P05177); test: p450-cyp1a2 (AID 410); settings: recombinant CYP1A2, luciferin-ME demethylation, luminescence; series mostly up to 11.4 µM; further: potency means the concentration at half of the fitted maximal effect;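 on activity change, negative = inhibition: -100% = full effect of reference inhibitor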
Method in brief: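 Inhibition was calculated relative to 57 uM furafylline (full inhibition). The reaction used human CYP1A2 at 20nM with Luciferin-ME at its Km, 100uM, driven by an NADPH-regenerating system for 60 min at room temperature.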

[4] = Stat Signaling Pathway (AID 446; active means well fitted curve in either direction with a large enough effect, not every such curve was filed as active;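 further: ME-180 cervical cancer cells given 40 pM IL-6 alongside compound; SIE-controlled beta-lactamase reporter measured as 460/530 nm FRET emission ratio; on the % scale 0 is the no-effect control and ±100 the full control effect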); settings: ME-180 SIE beta-lactamase reporter, IL-6 stimulated, 5 h; at 7.69 µM (top of the series) unless noted
Method in brief: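 Reporter line: ME-180 cervical carcinoma, SIE-beta-lactamase. Treatment: compound with 40 pM IL-6, 5 hrs, 37 C, in low-serum OPTI-MEM with 10 mM HEPES pH 7.3. Detection: 460/530 nm fluorescence.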

[5] = biological target: Glucocorticoid receptor (Homo sapiens) (UniProt P04150); test: GR-GFP Redistribution (AID 450;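 active means compounds whose dose series gives a full or clear partial fitted curve of increased nuclear translocation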; further: potency means the concentration at half of the fitted maximal effect); settings: U2OS GR-GFP nuclear translocation, laser cytometry, 2 h
[6] = biological target: Glucocorticoid receptor (Homo sapiens) (UniProt P04150); test: GR-EFC Redistribution (AID 451); settings: CHO-K1 GR-EFC translocation, beta-gal luminescence, 2 h; further: potency means the concentration at half of the fitted maximal effect
Method in brief: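 Translocation of GR-ED fusion to nuclear EA restores b-gal, read by luminescence after 1 h room-temperature detection. Engineered CHO-K1 biosensor cells, 1,000/well, exposed 2 h at 37 C to titrations up to 46 uM final.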

[7] = biological target: 3',5'-cyclic-AMP phosphodiesterase 4B (Homo sapiens) (UniProt Q07343); test: qHTS Assay for Inhibitors of PDE-IV (AID 607; active means well fitted activation curve with a large enough effect in the main read-out, with a control signal flat, not every such curve was filed as active; further: % of control where 0% means no effect); settings: HEK293 ACTOne CNG channel cells, membrane potential fluorescence; series mostly up to 22.9 µM
Method in brief: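 Cell-based read-out of cAMP via a modified cyclic nucleotide-gated channel and membrane potential dye (535/590 nm) in HEK293 cells expressing PDE4 endogenously. Compounds tested up to 22.9 uM final; 100 uM RO 20-1724 reference.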

[8] = biological target: Mitogen-activated protein kinase 10 (Mus musculus) (UniProt Q61831); test: JNK3 AlphaScreen Assay (AID 530; active means well fitted curve in either direction with a large enough effect, not every such curve was filed as active;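 further: kinase came from lysate of stimulated human HepG2 cells; signal reports phosphorylation of biotinylated GST-cJun 1-79 at Ser73 with 10 µM ATP; on the % scale 0 is the no-effect control and ±100 the full control effect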); settings: JNK3 lysate, c-Jun phosphorylation; series mostly up to 11.4 µM
Method in brief: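 Room-temperature AlphaScreen kinase assay; pre-activated HepG2 lysate as JNK3 source, biotin-GST-cJun(1-79) substrate, 10 uM ATP, compound 15 min preincubation.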

[9] = biological target: Cytochrome P450 3A4 (Homo sapiens) (UniProt P08684); test: qHTS Assay for Inhibitors and Substrates of Cytochrome P450 3A4 (AID 884; active means well fitted curve in the direction sought with a large enough effect; an effect the other way counts as inactive or inconclusive; further: potency means the concentration at half of the fitted maximal effect; nearly all actives have a fitted effect of over 50% in size); settings: recombinant CYP3A4, Luciferin-PPXE luminescence; series mostly up to 57.1 µM
Method in brief: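 20 nM human CYP3A4 with 25 uM Luciferin-PPXE (at KM) in 200 mM KPO4, preincubated 10 min with compound; NADPH regeneration started a 60 min RT reaction. Luciferin detected by luminescence, normalized to 57 uM ketoconazole as full inhibition.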

[10] = biological target: Cytochrome P450 3A4 (Homo sapiens) (UniProt P08684); test: qHTS Assay for Activators of Cytochrome P450 3A4 (AID 885; active means well fitted curve in the direction sought with a large enough effect; an effect the other way counts as inactive or inconclusive; further: nearly all actives have a fitted effect of over 65% in size); settings: recombinant CYP3A4, Luciferin-PPXE luminescence, 60 min; series mostly up to 11.4 µM
Method in brief: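 Signal was normalized against complete inhibition by 57 uM ketoconazole. The reaction used 20nM CYP3A4 with 25uM Luciferin-PPXE, 10-min compound preincubation and a 60-min NADPH-supported step at RT.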

[11] = biological target: Cytochrome P450 2D6 (Homo sapiens) (UniProt P10635); test: qHTS Assay for Inhibitors and Substrates of Cytochrome P450 2D6 (AID 891; active means well fitted curve in the direction sought with a large enough effect; an effect the other way counts as inactive or inconclusive; further: potency means the concentration at half of the fitted maximal effect; nearly all actives have a fitted effect of over 60% in size); settings: recombinant CYP2D6, luciferin-ME EGE luminescence; series mostly up to 11.4 µM
Method in brief: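 Human CYP2D6 (5 nM) with 30 uM Luciferin-ME EGE (at Km) in 100 mM KPO4, compound preincubated 10 min, then NADPH regeneration system for 60 min at room temperature. Luciferin read by luminescence; normalized to 1.43 uM quinidine.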

[12] = biological target: Cytochrome P450 2C9 (Homo sapiens) (UniProt P11712); test: qHTS Assay for Inhibitors and Substrates of Cytochrome P450 2C9 (AID 883; active means well fitted curve in the direction sought with a large enough effect; an effect the other way counts as inactive or inconclusive; further: potency means the concentration at half of the fitted maximal effect; nearly all actives have a fitted effect of over 60% in size); settings: recombinant CYP2C9, luciferin-H luminescence, 60 min; series mostly up to 11.4 µM
Method in brief: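 Inhibition of CYP2C9 is scored as loss of luminescence, with 57uM sulphaphenazole defining 100% inhibition. Substrate Luciferin-H is used at 100uM, equal to its KM; enzyme at 10nM in 25mM KPO4, 60 min at 37C with NADPH regeneration.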

[13] = biological target: Cytochrome P450 2C19 (Homo sapiens) (UniProt P33261); test: qHTS Assay for Inhibitors and Substrates of Cytochrome P450 2C19 (AID 899; active means well fitted curve in the direction sought with a large enough effect; an effect the other way counts as inactive or inconclusive; further: potency means the concentration at half of the fitted maximal effect; nearly all actives have a fitted effect of over 60% in size); settings: recombinant CYP2C19, luciferin-H EGE luminescence; series mostly up to 11.4 µM
Method in brief: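 5nM enzyme + 10uM Luciferin-H EGE (=KM), 50mM KPO4; cpd pin-transferred, 10 min 37C; NADPH regen, 60 min 37C; stopped w/ luciferin detection reagent, 20 min; luminescence. Normalized to 57uM ketoconazole (AC100).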

Chain of Glucocorticoid receptor (Homo sapiens) (P04150 whole entry, looked up, the tested form may be a part): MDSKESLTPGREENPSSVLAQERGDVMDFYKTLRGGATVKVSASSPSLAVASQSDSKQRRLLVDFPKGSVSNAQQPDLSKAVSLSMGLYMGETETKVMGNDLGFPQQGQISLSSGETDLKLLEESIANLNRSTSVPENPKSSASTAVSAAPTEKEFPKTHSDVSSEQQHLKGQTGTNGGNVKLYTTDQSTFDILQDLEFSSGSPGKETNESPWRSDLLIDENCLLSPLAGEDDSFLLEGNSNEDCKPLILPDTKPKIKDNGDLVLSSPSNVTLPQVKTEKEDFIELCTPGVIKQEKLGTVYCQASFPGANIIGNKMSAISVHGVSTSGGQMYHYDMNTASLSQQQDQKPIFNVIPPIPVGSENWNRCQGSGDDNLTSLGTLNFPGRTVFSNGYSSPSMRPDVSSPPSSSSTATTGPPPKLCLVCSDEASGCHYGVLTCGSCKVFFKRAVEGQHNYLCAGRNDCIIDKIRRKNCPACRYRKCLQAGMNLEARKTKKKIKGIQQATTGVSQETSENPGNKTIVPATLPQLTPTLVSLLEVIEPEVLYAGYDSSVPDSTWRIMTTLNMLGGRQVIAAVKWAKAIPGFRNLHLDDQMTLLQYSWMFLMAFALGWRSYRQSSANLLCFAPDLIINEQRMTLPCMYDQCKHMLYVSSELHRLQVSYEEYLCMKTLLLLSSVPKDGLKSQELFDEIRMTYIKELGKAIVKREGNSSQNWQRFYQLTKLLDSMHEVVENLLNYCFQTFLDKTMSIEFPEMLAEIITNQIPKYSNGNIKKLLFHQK
Chain of 3',5'-cyclic-AMP phosphodiesterase 4B (Homo sapiens) (Q07343 whole entry, looked up): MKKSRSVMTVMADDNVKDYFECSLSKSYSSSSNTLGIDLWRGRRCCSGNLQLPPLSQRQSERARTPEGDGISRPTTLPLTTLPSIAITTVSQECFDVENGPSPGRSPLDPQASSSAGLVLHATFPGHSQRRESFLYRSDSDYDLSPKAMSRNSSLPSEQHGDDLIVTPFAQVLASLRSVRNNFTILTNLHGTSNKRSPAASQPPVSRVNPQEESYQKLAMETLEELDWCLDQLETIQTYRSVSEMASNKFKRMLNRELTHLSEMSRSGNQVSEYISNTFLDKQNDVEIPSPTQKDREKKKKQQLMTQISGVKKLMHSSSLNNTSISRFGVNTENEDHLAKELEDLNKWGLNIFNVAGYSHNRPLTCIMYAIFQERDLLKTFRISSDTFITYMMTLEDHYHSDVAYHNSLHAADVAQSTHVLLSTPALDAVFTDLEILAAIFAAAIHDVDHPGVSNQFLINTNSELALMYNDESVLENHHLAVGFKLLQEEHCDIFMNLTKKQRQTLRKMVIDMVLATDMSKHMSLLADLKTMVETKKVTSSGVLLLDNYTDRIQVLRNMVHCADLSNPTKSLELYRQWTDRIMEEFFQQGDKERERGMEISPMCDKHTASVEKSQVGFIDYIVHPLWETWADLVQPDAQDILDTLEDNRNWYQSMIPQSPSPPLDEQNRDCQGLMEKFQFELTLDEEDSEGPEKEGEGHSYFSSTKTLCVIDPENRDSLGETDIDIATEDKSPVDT
Chain of Lysosomal acid glucosylceramidase (Homo sapiens) (P04062 whole entry, looked up): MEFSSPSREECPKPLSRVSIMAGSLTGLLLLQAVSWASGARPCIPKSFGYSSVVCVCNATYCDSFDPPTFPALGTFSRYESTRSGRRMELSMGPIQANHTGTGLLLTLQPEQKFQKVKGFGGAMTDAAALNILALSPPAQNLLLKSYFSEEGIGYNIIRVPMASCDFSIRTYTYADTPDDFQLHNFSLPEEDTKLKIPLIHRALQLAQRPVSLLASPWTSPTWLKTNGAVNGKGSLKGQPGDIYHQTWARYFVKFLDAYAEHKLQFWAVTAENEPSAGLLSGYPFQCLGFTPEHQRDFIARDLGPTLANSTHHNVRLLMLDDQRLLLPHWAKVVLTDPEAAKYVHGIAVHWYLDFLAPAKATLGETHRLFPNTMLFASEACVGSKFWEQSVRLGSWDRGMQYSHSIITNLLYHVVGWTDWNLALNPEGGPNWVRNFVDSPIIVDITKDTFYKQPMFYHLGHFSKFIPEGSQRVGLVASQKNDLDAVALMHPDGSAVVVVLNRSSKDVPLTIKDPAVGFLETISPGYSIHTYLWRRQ
Chain of Cytochrome P450 1A2 (Homo sapiens) (P05177 whole entry, looked up): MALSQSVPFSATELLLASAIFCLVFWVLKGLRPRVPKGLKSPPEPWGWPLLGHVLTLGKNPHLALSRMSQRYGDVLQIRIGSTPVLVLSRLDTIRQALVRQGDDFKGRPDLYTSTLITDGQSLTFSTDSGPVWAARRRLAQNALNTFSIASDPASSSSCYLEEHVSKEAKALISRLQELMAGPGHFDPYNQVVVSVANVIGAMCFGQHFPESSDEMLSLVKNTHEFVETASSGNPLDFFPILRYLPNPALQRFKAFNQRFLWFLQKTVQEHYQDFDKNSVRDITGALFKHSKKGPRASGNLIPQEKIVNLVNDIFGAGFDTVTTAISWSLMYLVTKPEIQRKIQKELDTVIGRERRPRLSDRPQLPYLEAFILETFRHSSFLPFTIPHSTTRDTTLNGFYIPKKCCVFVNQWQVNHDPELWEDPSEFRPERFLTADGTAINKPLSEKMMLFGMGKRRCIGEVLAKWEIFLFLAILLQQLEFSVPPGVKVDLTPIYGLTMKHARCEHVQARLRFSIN
Chain of Cytochrome P450 3A4 (Homo sapiens) (P08684 whole entry, looked up): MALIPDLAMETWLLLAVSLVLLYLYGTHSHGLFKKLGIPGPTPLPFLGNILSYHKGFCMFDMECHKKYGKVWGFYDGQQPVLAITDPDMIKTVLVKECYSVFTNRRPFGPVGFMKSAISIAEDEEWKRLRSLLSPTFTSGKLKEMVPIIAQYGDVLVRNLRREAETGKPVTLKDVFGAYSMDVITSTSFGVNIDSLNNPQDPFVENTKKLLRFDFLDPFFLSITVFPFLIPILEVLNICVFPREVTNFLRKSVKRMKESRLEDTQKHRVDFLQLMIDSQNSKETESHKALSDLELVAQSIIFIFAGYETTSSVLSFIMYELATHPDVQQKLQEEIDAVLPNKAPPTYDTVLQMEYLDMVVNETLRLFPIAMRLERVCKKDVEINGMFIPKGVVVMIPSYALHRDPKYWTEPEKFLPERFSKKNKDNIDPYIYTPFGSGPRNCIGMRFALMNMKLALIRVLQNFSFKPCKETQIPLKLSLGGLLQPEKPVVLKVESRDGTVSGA
Chain of Cytochrome P450 2D6 (Homo sapiens) (P10635 whole entry, looked up): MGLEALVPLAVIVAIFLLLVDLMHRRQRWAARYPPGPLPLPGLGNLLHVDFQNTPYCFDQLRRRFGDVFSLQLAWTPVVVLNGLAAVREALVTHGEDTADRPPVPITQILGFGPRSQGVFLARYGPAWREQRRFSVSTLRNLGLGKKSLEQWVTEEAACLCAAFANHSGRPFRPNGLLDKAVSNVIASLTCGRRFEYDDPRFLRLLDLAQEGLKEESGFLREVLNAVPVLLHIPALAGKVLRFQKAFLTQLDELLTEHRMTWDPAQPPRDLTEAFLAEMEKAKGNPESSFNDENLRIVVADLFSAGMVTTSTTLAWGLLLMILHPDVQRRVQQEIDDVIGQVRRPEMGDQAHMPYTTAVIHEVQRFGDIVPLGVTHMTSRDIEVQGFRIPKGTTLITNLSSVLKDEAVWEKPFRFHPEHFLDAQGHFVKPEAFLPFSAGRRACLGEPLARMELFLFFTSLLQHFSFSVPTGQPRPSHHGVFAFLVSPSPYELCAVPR
Chain of Cytochrome P450 2C9 (Homo sapiens) (P11712 whole entry, looked up): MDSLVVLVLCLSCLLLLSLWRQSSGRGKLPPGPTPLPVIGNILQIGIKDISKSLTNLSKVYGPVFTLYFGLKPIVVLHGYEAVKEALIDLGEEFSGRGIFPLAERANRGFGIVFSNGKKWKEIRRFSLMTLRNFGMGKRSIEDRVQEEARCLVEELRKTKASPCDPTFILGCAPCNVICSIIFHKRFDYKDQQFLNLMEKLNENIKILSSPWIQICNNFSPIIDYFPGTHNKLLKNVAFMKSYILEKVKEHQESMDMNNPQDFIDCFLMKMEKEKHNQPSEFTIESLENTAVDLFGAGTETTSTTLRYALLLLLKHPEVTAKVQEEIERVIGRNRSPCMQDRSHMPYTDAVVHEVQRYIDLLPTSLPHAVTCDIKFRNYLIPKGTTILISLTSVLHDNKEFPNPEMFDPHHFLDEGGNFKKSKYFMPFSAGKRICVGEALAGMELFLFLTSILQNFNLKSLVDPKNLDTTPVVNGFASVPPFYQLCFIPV
Chain of Cytochrome P450 2C19 (Homo sapiens) (P33261 whole entry, looked up): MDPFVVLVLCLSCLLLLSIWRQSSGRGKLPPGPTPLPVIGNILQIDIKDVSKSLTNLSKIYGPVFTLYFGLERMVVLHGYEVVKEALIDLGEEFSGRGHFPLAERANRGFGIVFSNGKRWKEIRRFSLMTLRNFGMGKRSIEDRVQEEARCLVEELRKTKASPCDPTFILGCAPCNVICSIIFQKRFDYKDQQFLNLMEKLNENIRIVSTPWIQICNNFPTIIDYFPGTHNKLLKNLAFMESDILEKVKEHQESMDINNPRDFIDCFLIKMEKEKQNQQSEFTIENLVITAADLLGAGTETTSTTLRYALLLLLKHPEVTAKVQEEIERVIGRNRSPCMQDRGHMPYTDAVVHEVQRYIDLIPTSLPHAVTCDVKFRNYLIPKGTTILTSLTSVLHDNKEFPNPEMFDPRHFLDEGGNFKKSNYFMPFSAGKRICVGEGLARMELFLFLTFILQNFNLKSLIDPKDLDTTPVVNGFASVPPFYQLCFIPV

Row | SMILES | Potency [1] [µM] | activity change, negative = inhibition [2] [%] | Potency [3] | activity, negative = inhibition [4] [%] | Potency [5] [µM] | Potency [6] [µM] | Potency [7] | activity change, negative = inhibition [3] | Potency [8] | Potency [9] | Potency [10] | Potency [11] | Potency [12] | Potency [13]
1 | Cc1ccc(S(=O)(=O)N[C@H](C(=O)O)C(C)C)cc1 | > 11.4 | 9.07 | inactive | -0.976 | > 46 | > 9.22 | inactive |  |  |  |  |  |  | 
2 | O=C(O)[C@@H]1[C@H](C(=O)O)[C@H]2C(=O)C=C[C@H]1N2Cc1ccccc1 | > 11.4 | -5.73 |  |  | > 46 | > 9.22 | inactive | -3.9% [at 2.29 µM] | inactive |  |  |  |  | 
3 | Cc1ccc(C)c(C(=N)c2ccccc2Cc2ccccc2)c1 | > 11.4 | 1.26 |  |  | > 46 | > 9.22 | inactive | -6.8% [at 2.29 µM] | inactive | 3.98 µM (active) | inactive |  |  | 
4 | O=C(O)C[C@H](NC(=O)CP(=O)(O)O)C(=O)O.[NH-][C@@H]1CCCC[C@@H]1[NH-].[Pt] | > 11.4 | -4.37 | inactive | -12 | > 46 | > 9.22 | inactive |  |  |  |  |  |  | 
5 | O[C@H](C[C@@H]1CCCCN1)c1ccc2c(c1)oc1ccccc12 | > 11.4 | 6.24 |  | 4 | > 46 | > 9.22 | inactive | -10.4% [at 2.29 µM] |  |  |  |  |  | 
6 | O[C@H](CNc1ccccn1)c1ccccc1 | > 11.4 | 1.58 | inactive | 4.88 | > 46 | > 9.22 | inactive |  |  |  |  | 1.58 µM (active) |  | 
7 | Cc1c2cnccc2c(C)c2c1c1ccccc1n2CCOC(=O)c1ccccc1 | > 11.4 | 2.26 | 0.0794 µM (active) |  | > 46 | > 9.22 | inactive |  | inactive | 0.631 µM (active) |  | 3.16 µM (active) | 3.16 µM (active) | 
8 | CSc1cccc(NC(=O)OC2CCCCCCCCCCC2)c1 | > 11.4 | 8.21 | 5.01 µM (active) |  | > 46 | > 9.22 | inactive |  | inactive |  | inactive |  |  | 
9 | COc1cc(O)c2c(O)c3c(c4c2c1[C@@]1(C4)C(C)=CCCC1(C)C)[C@H](O)[C@@]1(O)CC(=O)C(C(N)=O)=C(O)[C@]1(O)C3=O | > 11.4 | -27.8 | 3.16 µM (active) |  | > 46 | > 9.22 | inactive |  | inactive |  |  |  |  | 2.51 µM (active)
